Bioassay records as filed in PubChem.
Beta cell apopt – blocks beta cell apoptosis; INS-1E cytokine-induced death, ATP luminescence, 48 h; percent of positive-control rescue, neutral wells zero; protection from apoptosis, % (test concentration not listed); actives 0.8% (n = 300,000);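 active = Every replicate reaches about 75%, or at least half do and their mean reaches it too, limit read from the data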;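 note: 0% = cytokine-treated negative control wells and 100% = positive control rescue; higher means more ATP so stronger rescue from cytokine killing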
A1 inh – inhibitors of the anti-apoptotic protein A1, read as caspase activation | MEF A1-2A-BIM cells, Caspase-Glo 3/7 luminescence, 3 h; percent of clofoctol response, vehicle zero | caspase activation, % (concentration not given with the values) | actives 0.066% (n = 330,000) | AID 2462;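 active = over half of replicate activation scores above 10%, or exactly half above 10 with the replicate mean above 10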
Mdm2 MdmX PPI – human Mdm2/MdmX binding inhibition | O15151+Q00987 | SaOS-2 split-luciferase Mdm2/MdmX complementation, luminescence | inhibition, % at 8 µM | actives 3% (n = 330,000) | AID 485346;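 active = inhibition of at least 50% at 8 µM in the primary screen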
Target sequence (O15151 whole entry, looked up): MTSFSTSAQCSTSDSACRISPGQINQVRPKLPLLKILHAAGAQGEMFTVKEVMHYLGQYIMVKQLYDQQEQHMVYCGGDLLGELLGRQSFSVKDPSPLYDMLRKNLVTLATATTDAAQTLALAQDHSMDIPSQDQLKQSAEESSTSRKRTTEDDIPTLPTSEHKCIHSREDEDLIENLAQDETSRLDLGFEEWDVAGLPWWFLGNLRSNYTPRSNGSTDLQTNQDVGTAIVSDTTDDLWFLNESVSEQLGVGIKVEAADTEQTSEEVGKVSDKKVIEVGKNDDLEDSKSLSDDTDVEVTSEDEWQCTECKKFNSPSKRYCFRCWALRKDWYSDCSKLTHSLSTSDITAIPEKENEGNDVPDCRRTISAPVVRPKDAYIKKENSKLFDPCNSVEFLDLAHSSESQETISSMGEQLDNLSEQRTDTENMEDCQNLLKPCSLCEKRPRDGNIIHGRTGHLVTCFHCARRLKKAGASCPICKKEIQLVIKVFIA
Target sequence (Q00987 whole entry, looked up): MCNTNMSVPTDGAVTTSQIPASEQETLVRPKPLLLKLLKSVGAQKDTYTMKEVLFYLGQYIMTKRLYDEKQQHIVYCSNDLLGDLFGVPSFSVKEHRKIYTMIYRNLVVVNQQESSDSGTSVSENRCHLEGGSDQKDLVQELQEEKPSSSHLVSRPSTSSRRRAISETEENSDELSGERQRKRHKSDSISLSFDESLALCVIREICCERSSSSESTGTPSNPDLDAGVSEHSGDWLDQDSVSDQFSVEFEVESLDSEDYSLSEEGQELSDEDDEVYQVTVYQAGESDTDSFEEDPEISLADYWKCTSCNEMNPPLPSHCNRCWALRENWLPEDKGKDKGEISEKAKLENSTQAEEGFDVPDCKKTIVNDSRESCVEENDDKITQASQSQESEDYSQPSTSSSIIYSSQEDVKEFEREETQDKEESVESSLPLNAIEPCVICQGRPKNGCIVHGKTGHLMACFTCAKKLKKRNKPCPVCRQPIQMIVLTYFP
697 NFkB inh – inhibitors of the PMA/ionomycin-induced NF-kB reporter in 697 B cells; 697 B-cell NF-kB luciferase reporter, 16 h; inhibition, % at 4 µM; actives 0.33% (n = 330,000); in the data active = inhibition above about 35%
Jurkat NFkB inh – lowers PMA/ionomycin-induced NF-kB signal in Jurkat cells; PMA/ionomycin-induced NF-kB luciferase reporter, luminescence; inhibition, % at 4 µM; actives 0.53% (n = 330,000); AID 435003; in the data active = inhibition above about 50%
NTR1 ag – agonists of human neurotensin receptor NTR1. P30989. NTR1-U2OS beta-arrestin-GFP spot imaging, agonist mode. activation, % at 20 µM. actives 0.17% (n = 330,000);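 active = activation at or above 40% of the spot to cytoplasm intensity ratio, with at least 20 cells analyzed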;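 note: 0% = DMSO without peptide and 100% = 100 nM NTR1 peptide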
Mdm2 MdmX conf – human Mdm2/MdmX binding inhibition, confirmed. shares compounds with Mdm2 MdmX PPI. luminescent assay. inhibition, % at 8 µM. actives 55% (n = 10,000). AID 489028; in the data active = inhibition above about 40%
FLuc counter – inhibits full-length luciferase, flagging false Mdm2/MdmX hits | shares compounds with Mdm2 MdmX PPI | SaOS-2 full-length luciferase counterscreen, luminescence | inhibition, % at 8 µM | actives 77% (n = 6,200) | AID 504607;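 active = mean inhibition at 8 µM reaching about 37%, which flags the compound as non-specific, limit read from the data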;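 note: p53-null SaOS-2 cells with luciferase driven by a doxycycline-inducible promoter; compound on cells about two nights before reading with doxycycline added after day one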
Starred values were filed as active, the others as inactive. Compounds with a hit are over-represented: about 3.8% of the library has one in this group of screens.

For O=C(Nc1nc(-c2ccc(-c3ccccc3)cc2)cs1)C1=COCCO1 the results were Beta cell apopt 7.4, A1 inh -1.7, Mdm2 MdmX PPI 65.1*, 697 NFkB inh -15.5, Jurkat NFkB inh -7.6, NTR1 ag 0.7, Mdm2 MdmX conf 56.5* and FLuc counter 41.3*.
For O=C(NC(Cc1c[nH]c2ccccc12)C(=O)Nc1ccc(F)cc1)c1cccs1 (centres undefined) the results were Beta cell apopt -4.6, A1 inh -1.1, Mdm2 MdmX PPI 85.8*, 697 NFkB inh -129.4, Jurkat NFkB inh -6.5, NTR1 ag 2.6, Mdm2 MdmX conf 70.8* and FLuc counter 70.3*.
Screening S=C(Nc1cccc(Cl)c1)N(CCCN1CCCC1)Cc1cccn1Cc1ccc(Cl)cc1 returned Beta cell apopt 19.9, A1 inh -0.1, Mdm2 MdmX PPI 61.9*, 697 NFkB inh 18.8, Jurkat NFkB inh -2.3, NTR1 ag 11.8 and Mdm2 MdmX conf 33.1.
For COc1ccc(-c2sc3ccc(OC)cc3c2C#Cc2cncn2C)cc1 the results were Beta cell apopt -7.2, A1 inh -0.3, Mdm2 MdmX PPI 53.6*, 697 NFkB inh -38.9, Jurkat NFkB inh -25.1, NTR1 ag 16.4 and Mdm2 MdmX conf 18.6.
For COc1cccc(/C=C2/Oc3ccccc3N(CC(=O)NCC3CCCO3)C2=O)c1 (centres undefined) the results were Beta cell apopt 4.2, A1 inh 1.5, Mdm2 MdmX PPI 23.0, 697 NFkB inh -0.1, Jurkat NFkB inh 8.0 and NTR1 ag 0.2.
CCc1ccc(NC(=O)c2cc(C)on2)cc1 was read as Beta cell apopt -3.9, A1 inh -4.2, Mdm2 MdmX PPI -106.2, 697 NFkB inh -119.4, Jurkat NFkB inh -145.0 and NTR1 ag -0.9.
Screening COc1cccc2sc(Nc3nc(-c4cc5ccccc5oc4=O)cs3)nc12 returned Beta cell apopt 3.5 and A1 inh 0.5.
`CCOc1ccc(-c2nnc(NC(=O)c3ccc(OCC(C)C)c(OC)c3)o2)cc1` gave Beta cell apopt 0.3, A1 inh -0.9, Mdm2 MdmX PPI 57.0*, 697 NFkB inh -27.7, Jurkat NFkB inh 3.9, NTR1 ag -0.3, Mdm2 MdmX conf 56.7* and FLuc counter 15.2.
For CN(C)c1nc(-c2ccccn2)nnc1-c1ccccc1 the results were Beta cell apopt 5.1, A1 inh -0.4, Mdm2 MdmX PPI 75.7*, 697 NFkB inh -19.8, Jurkat NFkB inh -1.6, NTR1 ag 0.7 and Mdm2 MdmX conf 3.5.
COc1ccc(C[C@H]2CN3C(=NC[C@H]3Cc3ccccc3)N2CCNC(=O)c2ccc(C)c(Br)c2)cc1 was read as Beta cell apopt 5.8, A1 inh 2.8, Mdm2 MdmX PPI 95.2*, 697 NFkB inh -1.2, Jurkat NFkB inh 15.3, NTR1 ag 12.0, Mdm2 MdmX conf 54.6* and FLuc counter 36.8*.
Screening Cc1[nH]c2ccc(C(=O)N3CCN(c4ccccn4)CC3)cc2c1C returned Beta cell apopt -13.2, A1 inh -0.5, Mdm2 MdmX PPI -7.4, 697 NFkB inh 4.3, Jurkat NFkB inh -4.8 and NTR1 ag -1.0.
CCCc1cc(C(=O)NC(C)C2CCCO2)cs1 (centres undefined) was read as Beta cell apopt 0.1, A1 inh -0.3, Mdm2 MdmX PPI 15.8, 697 NFkB inh 0.0, Jurkat NFkB inh -20.0 and NTR1 ag -0.2.
Cc1nn(C)c(C)c1S(=O)(=O)N(CC(=O)N1CCc2ccccc21)c1ccc(C(C)C)cc1 was read as Beta cell apopt 4.3, A1 inh 0.9, Mdm2 MdmX PPI 63.1*, 697 NFkB inh 13.0, Jurkat NFkB inh 12.0, NTR1 ag 1.4 and Mdm2 MdmX conf 24.4.
For COc1ccc(NC(=O)COc2ccccc2Cc2ccccc2)cc1S(=O)(=O)N1CCOCC1 the results were Mdm2 MdmX PPI 21.1, 697 NFkB inh -2.4, Jurkat NFkB inh 5.2 and NTR1 ag -0.1.
